# Calls of active or inactive are those of the source. Rule for the calls: active = hit-call score of the fitted dose curve at least 0.9, where 1 is the maximum; inactive = score below 0.9.
# Read-out: Interleukin-1 alpha (IL1a), IL1A (gene 3552)
# Experiment: BSK_KF3CT_IL1a: BioMAP Diversity Plus: KF3CT Assay for Interleukin-1 alpha (IL1a) Biomarker Activity (AID 2283070)
# Settings: primary human keratinocytes with fibroblasts; actives raise or lower the signal
# Procedure: BSK_KF3CT is a cell-based, multiplexed-readout assay that uses keratinocytes and foreskin fibroblasts, a human skin primary cell co-culture, with measurements taken at 24 hours after chemical dosing in a 96-well plate.BSK_KF3CT_IL1a is an assay component measured in the BSK_KF3CT assay. It measures IL-1a antibody related to regulation of gene expression using ELISA technology.Data from the assay component BSK_KF3CT_IL1a was analyzed into 1 assay endpoint. This assay endpoint, BSK_KF3CT_IL1a, was analyzed with bidirectional fitting relative to DMSO as the negative control and baseline of activity. Using a type of binding reporter, gain or loss-of-signal activity can be used to understand changes in the signaling as they relate to the gene IL1A. Furthermore, this assay endpoint can be referred to as a primary readout, because this assay has produced multiple assay endpoints where this one serves a signaling function. To generalize the intended target to other relatable targets, this assay endpoint is annotated to the cytokine intended target family, where the subfamily is interleukins.
# The levels of cell surface (or secreted, indicated by the prefix "s") biomarker endpoints were measured by ELISA. Overt cytotoxicity to cells in confluent adherent cultures (all systems other than the BT system) was assessed by measuring total protein levels using sulforhodamine B (SRB) staining in parallel cultures at the time of biomarker measurements, indicated as SRB endpoints. For proliferation assays for adherent cell types, individual cell types are cultured at sub-confluence and relative cell numbers quantified by SRB staining at time points optimized for each system (48 h: 3C and CASM3C systems; 72 h: BT and HDF3CGF systems; 96 h: SAg system). SRB was performed by staining cells with 0.1% SRB after fixation with 10% TCA and reading wells at 560 nm.Viability and proliferation of PBMC (T cells) was quantified by Alamar Blue reduction for the SAg and BT systems. For PBMC viability (referred to as PBMC Cytotoxicity within the assay endpoint names), cells were plated (75,000/well in a 96-well plate) and then chemical samples added for 1 h before addition of activators, SEB and TSST-1 (20 ng/mL final concentration each). Cells were incubated for 90 h. Then, Alamar Blue (20 uL/well) (Invitrogen, Cat DAL1100) was added for 6 h, and the plates were read with a fluorescence microplate reader at 546/580 nm (excitation/emission). For PBMC proliferation, cells were plated and activated as above but incubated for only 16 h prior to addition of Alamar Blue. Plates were read after 6 h.
Structure (SMILES),outcome,AC50
COc1ccccc1N,inactive,–
Cc1ccccc1OP(=O)(Oc1ccccc1)Oc1ccccc1,–,20 µM (active)
Oc1ccc(Cc2ccc(O)cc2)cc1,inactive,–
CC(C=O)Cc1ccc2c(c1)OCO2 (stereo not given),inactive,–
CN(C)C(=S)S,inactive,–
O=S(=O)(C(Cl)(Cl)Cl)C(Cl)(Cl)Cl,–,1.67 µM (active)
Cc1ccc(OP(=O)(Oc2ccc(C)cc2C)Oc2ccc(C)cc2C)c(C)c1,inactive,–
N#CCCC(Br)(C#N)CBr (stereo not given),–,14.4 µM (active)
Oc1c(Cl)cc(Cl)cc1Cl,inactive,–
Cc1cccc(OP(=O)(Oc2cccc(C)c2)Oc2cccc(C)c2)c1,inactive,–
CC(C)=CC1C(C(=O)OCc2cccc(Oc3ccccc3)c2)C1(C)C (stereo not given),inactive,–
CCOC(=O)C(SP(=S)(OC)OC)c1ccccc1 (stereo not given),inactive,–
CCOC(=O)CC(=O)CCl,–,6.58 µM (active)
CCOP(=O)(OCC)SCCSCC,inactive,–
O=C1C=CC(=O)c2ccccc21,–,2.04 µM (active)
OC(Cc1ccccc1Cl)(Cn1[nH]cnc1=S)C1(Cl)CC1 (stereo not given),inactive,–
CCN(CC)C(=O)C(Cl)=C(C)OP(=O)(OC)OC,inactive,–
N#Cc1cccnc1,inactive,–
O=C(O)COc1cc(Cl)c(Cl)cc1Cl,inactive,–
Clc1cccc(Cl)c1,inactive,–

Structure (SMILES),outcome,AC50
CC(C)(C)c1ccccc1O,inactive,–
O=S(=O)(c1ccc(Cl)cc1)c1cc(Cl)c(Cl)cc1Cl,inactive,–
C=CC(Cl)CCl (stereo not given),–,0.0797 µM (active)
CC(C)N(C(=O)CCl)c1ccccc1,inactive,–
Nc1c(Oc2ccccc2)cc(O)c2c1C(=O)c1ccccc1C2=O,inactive,–
OC(Cc1ccccc1Cl)(Cn1cncn1)C1(Cl)CC1 (stereo not given),inactive,–
O=c1oc2ccccc2c(O)c1C(CC(O)c1ccc(-c2ccc(Br)cc2)cc1)c1ccccc1 (stereo not given),–,5.57 µM (active)
O=[N+]([O-])c1cccc2ccccc12,inactive,–
c1ccc2sc(SNC3CCCCC3)nc2c1,inactive,–
NC(=O)CCl,inactive,–
OCCCCO,inactive,–
CCCCOC(=O)COC(=O)c1ccccc1C(=O)OCCCC,inactive,–
Cc1cc(Cl)ccc1OC(C)C(=O)O (stereo not given),inactive,–
O=C(CCl)NCO,inactive,–
OCCN(CCO)CCO,inactive,–
CCCCCCCCCCCCc1cccc(S(=O)(=O)O)c1,–,33.3 µM (active)
Clc1cccc(Cl)c1Cl,inactive,–
Cc1cc(C)cc(C)c1,inactive,–
Nc1ccc(N)cc1,inactive,–
C[C@]12CC[C@@H](O)C[C@@H]1CC[C@@H]1[C@@H]2CC[C@]2(C)C(=O)CC[C@@H]12,inactive,–
